Results: the supplement of paper PMC11732987, “Enantioselective OTUD7B fragment discovery through chemoproteomics screening and high-throughput optimisation” (Communications Chemistry, 2025)

Experiments:
Experiment in all cases: log2 ratio of Biotin-Ahx-Ub-VS probe labelling (fragment/DMSO); higher = less target engagement (more negative = stronger competition), active = hit call of the paper (q ≤ 0.05, log2 ratio ≤ -1)
Conditions in all cases: compound concentration: 200 uM; treatment time: 3 h
[1] = biological target: T1, ALG13 (UniProt Q9NP73)
T1 sequence (whole entry): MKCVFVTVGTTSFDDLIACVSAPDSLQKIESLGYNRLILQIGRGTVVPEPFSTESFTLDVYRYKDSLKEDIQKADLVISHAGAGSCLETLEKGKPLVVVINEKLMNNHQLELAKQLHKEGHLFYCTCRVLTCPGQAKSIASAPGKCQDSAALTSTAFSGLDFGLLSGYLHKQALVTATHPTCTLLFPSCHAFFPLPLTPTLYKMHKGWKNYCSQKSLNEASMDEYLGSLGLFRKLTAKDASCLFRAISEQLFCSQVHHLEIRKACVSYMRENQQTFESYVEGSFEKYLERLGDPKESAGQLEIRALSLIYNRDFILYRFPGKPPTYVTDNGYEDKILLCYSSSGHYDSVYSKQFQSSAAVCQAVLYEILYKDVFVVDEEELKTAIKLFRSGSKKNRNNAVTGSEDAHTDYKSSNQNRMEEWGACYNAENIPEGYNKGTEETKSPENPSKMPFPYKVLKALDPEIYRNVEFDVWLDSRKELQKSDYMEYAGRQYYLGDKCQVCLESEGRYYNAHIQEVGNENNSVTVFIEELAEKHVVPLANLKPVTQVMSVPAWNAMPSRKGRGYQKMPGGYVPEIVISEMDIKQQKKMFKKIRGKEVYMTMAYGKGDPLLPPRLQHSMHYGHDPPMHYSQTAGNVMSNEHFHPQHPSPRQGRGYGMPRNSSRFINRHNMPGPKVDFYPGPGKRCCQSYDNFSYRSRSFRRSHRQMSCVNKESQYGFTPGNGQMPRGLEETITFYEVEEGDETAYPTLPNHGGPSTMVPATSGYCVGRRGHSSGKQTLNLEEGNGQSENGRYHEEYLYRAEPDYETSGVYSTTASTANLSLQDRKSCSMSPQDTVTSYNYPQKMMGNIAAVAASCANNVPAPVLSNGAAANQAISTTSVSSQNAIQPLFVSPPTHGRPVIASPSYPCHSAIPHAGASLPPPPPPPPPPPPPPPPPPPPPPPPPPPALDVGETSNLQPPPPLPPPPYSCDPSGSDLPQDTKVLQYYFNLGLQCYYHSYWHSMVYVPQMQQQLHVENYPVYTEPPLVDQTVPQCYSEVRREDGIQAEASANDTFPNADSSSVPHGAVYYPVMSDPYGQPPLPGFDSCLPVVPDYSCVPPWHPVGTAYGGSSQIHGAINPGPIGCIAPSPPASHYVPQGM
Method in brief: (§1)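 Lysate from HEK293T cells, 495 µg per sample in Tris/CHAPS/IGEPAL buffer with protease inhibitors, was treated for 3 h in triplicate with fragment at 200 µM or vehicle. Biotin-Ahx-Ub-VS was next added at 0.5 µM final for 1 h. The labelled DUBs were enriched with NeutrAvidin, digested with LysC and trypsin, and run by diaPASEF LC-MS/MS, with values given as average log2 fragment/vehicle ratios by unpaired t-test on global-median-normalised Spectronaut quantities of proteins with ≥2 unique peptides.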

[2] = biological target: ATXN3 (UniProt P54252)
ATXN3, sequence (P54252 whole entry): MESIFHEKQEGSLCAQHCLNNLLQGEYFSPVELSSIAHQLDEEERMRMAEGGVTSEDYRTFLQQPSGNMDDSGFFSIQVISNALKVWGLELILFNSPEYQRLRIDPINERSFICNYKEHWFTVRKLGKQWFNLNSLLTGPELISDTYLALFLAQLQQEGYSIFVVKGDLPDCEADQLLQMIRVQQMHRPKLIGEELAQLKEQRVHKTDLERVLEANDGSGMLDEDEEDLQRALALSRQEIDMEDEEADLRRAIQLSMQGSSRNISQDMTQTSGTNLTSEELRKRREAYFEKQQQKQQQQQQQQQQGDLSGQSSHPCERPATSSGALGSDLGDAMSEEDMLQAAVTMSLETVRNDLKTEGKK
Method in brief: as §1

[3] = biological target: T2, BAP1 (UniProt Q92560)
T2 sequence (whole entry): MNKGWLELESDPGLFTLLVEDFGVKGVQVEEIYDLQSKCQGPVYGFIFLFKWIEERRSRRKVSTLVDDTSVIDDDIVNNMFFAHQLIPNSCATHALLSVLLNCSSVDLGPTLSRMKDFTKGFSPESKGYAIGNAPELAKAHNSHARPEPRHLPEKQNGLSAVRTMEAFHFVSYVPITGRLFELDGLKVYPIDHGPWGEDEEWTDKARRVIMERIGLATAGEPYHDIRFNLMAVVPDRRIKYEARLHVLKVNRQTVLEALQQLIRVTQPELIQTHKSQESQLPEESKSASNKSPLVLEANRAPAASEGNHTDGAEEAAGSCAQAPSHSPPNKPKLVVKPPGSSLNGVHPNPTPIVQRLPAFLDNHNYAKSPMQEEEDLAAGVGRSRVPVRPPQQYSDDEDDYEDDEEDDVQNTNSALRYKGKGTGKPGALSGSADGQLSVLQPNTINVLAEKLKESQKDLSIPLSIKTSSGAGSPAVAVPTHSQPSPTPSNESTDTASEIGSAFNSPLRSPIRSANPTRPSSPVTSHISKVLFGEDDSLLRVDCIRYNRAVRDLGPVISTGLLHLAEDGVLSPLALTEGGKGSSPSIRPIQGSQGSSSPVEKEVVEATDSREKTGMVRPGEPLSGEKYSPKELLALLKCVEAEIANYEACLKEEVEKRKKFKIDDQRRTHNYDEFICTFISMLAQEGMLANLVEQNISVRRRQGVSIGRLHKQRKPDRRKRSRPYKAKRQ
Method in brief: as §1

[4] = biological target: EIF3F (UniProt O00303)
EIF3F, sequence (O00303 whole entry): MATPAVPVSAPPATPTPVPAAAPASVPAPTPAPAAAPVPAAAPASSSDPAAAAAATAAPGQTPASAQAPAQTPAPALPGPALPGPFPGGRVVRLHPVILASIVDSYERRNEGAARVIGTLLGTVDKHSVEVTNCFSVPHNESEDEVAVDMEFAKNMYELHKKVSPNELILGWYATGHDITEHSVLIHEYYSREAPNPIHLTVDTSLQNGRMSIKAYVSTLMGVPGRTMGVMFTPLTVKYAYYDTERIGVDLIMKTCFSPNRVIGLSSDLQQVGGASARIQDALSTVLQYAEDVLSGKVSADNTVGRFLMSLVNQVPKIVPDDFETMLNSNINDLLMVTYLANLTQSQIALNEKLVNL
Method in brief: as §1

[5] = biological target: EIF3H (UniProt O15372)
EIF3H, sequence (O15372 whole entry): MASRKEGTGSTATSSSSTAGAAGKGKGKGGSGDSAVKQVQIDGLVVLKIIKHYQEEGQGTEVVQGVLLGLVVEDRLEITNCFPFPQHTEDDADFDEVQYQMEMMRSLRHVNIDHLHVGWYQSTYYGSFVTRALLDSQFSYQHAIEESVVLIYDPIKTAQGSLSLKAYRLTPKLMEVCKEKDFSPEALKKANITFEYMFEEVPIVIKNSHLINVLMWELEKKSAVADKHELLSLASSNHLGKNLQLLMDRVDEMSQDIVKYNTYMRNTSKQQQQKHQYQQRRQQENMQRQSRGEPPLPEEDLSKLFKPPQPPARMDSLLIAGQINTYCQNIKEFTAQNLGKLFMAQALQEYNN
Method in brief: as §1

[6] = biological target: T3, FAM105A (UniProt Q9NUU6)
T3 sequence (whole entry): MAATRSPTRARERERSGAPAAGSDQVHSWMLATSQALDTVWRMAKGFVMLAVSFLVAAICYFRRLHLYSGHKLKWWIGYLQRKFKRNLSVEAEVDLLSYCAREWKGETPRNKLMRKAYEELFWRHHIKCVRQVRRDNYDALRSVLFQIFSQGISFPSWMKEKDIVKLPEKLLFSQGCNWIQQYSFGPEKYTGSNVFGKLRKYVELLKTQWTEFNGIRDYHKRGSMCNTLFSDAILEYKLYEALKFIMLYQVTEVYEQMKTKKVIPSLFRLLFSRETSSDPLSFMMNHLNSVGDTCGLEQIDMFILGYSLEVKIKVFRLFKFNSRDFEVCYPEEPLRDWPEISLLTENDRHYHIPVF
Method in brief: as §1

[7] = biological target: OTUB1 (UniProt Q96FW1)
OTUB1, sequence (Q96FW1 whole entry): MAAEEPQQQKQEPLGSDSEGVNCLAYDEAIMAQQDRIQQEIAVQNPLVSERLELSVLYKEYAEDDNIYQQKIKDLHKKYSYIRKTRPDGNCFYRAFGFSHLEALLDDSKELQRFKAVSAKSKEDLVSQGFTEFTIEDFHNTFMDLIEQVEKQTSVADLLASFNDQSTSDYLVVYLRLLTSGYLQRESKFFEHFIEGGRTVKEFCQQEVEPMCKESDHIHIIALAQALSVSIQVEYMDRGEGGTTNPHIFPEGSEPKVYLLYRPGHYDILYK
Method in brief: as §1

[8] = biological target: T4, OTUD4 (UniProt Q01804)
T4 sequence (whole entry): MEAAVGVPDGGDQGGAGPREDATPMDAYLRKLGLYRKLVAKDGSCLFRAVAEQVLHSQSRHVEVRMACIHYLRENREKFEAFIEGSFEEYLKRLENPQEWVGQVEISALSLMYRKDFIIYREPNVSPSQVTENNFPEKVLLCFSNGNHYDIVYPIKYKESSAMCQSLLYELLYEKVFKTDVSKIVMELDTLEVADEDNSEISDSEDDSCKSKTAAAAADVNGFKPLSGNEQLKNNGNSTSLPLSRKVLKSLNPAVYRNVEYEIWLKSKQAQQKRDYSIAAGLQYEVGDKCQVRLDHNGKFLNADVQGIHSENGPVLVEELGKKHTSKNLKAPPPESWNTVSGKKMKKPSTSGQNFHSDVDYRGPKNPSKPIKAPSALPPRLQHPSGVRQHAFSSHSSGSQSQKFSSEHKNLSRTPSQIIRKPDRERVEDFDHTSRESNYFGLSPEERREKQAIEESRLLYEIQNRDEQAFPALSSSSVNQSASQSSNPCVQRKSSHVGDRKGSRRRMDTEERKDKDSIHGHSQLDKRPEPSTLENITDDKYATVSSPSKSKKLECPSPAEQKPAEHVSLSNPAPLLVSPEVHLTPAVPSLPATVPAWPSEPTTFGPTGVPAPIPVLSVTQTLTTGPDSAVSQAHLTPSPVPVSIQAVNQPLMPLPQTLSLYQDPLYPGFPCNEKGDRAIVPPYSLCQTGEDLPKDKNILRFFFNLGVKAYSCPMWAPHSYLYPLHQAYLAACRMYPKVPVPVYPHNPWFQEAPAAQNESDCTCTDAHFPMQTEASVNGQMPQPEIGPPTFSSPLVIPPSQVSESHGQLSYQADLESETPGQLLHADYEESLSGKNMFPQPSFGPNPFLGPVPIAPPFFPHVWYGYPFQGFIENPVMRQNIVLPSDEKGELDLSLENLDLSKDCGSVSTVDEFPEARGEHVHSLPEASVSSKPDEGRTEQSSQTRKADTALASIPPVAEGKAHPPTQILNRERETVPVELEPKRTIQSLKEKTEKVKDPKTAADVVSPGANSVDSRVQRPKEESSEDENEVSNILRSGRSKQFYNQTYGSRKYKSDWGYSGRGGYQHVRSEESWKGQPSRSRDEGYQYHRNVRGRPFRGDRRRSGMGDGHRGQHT
Method in brief: as §1

[9] = biological target: T5, OTUD5 (UniProt Q96G74)
T5 sequence (whole entry): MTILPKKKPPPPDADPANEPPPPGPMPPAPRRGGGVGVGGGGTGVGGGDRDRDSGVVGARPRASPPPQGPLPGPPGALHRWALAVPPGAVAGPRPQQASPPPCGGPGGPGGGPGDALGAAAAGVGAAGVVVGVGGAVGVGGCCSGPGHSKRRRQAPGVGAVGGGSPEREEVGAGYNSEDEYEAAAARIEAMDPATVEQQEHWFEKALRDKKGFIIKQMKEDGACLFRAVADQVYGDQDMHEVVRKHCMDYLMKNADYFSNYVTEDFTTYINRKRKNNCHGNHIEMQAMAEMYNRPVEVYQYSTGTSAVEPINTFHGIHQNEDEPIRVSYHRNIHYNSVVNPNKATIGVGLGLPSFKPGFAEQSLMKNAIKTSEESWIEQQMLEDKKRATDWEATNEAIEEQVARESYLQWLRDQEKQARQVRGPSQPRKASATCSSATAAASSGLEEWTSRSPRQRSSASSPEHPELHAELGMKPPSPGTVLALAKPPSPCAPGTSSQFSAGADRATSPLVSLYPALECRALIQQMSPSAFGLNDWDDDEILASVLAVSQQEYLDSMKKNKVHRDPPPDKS
Method in brief: as §1

Measured: log2 ratio of Biotin-Ahx-Ub-VS probe labelling

Cc1n[nH]c(=O)c2c(NC(=O)CCl)oc(C)c12
inactive: [1] 0.211 | [2] 0.117 | [3] 0.169 | [4] 0.173 | [5] 0.156 | [6] -0.0353 | [7] 0.329 | [8] 0.0677 | [9] -0.187
